In publication PMC4336329 (PLoS ONE, 2015):
Hit rate of the full screen: of about 310,000 compounds, about 14,000 (4.5%) showed an effect of 50% or more. Effects have a minus sign here. The full list was thinned out, with strong results kept by preference.

Molecular target: human ether-à-go-go-related gene (hERG) potassium channel (human, UniProt Q12809)
Assay: primary screen, population patch clamp on CHO cells stably expressing hERG; higher = less effect of the substance
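Further: peak tail current of the secondary pulse compared with the same well before compound.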

Sequence of human ether-à-go-go-related gene (hERG) potassium channel (Q12809 whole entry, looked up): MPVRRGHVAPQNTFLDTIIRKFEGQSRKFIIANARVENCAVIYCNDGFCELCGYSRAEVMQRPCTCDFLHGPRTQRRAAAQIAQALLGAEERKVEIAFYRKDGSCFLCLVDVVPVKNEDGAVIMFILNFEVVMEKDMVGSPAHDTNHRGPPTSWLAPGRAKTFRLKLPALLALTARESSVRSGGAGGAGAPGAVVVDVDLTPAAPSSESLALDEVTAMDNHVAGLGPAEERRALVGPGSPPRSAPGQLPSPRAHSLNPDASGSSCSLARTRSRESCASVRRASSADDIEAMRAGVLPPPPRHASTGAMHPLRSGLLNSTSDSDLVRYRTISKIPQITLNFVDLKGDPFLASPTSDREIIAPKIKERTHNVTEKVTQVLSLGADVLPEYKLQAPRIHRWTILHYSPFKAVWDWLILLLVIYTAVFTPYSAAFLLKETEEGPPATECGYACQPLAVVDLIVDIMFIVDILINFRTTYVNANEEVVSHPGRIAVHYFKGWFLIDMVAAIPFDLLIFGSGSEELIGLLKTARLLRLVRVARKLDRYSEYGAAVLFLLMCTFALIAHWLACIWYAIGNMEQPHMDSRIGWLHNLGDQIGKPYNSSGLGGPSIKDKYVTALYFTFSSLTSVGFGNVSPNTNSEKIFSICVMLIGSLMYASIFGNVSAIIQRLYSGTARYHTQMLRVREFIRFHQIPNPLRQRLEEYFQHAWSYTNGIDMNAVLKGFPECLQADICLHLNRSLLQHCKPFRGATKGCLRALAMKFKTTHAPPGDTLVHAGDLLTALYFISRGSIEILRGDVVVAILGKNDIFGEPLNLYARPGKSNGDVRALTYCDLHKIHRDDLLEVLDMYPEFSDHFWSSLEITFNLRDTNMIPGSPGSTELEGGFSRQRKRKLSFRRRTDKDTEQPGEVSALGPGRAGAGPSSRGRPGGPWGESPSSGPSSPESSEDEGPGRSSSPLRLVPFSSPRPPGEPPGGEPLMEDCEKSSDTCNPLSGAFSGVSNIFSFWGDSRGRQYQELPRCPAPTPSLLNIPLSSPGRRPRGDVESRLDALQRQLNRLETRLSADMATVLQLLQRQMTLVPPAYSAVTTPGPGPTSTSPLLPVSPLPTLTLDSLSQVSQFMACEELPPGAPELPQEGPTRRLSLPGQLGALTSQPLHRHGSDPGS

Compound	hERG current change (%, negative = inhibition) at 10uM [%]
Cc1cc(NC(=O)CCC(=O)N(CCc2ccccc2)C(C(=O)NC2CCCC2)c2ccco2)no1 (stereo not drawn)	-66.1
O=C(Nc1ccc(F)cc1)c1ccc(S(=O)(=O)N2CCOCC2)o1	-13.1
Cc1ccn2c(=O)nc(SCC(=O)N3CCN(c4ccccc4)CC3)nc2c1	-28.6
CCOC(=O)C1(CCOC)CCN(Cc2cc3ccccc3s2)CC1	-22.5
CC(OC(=O)/C=C/c1ccco1)C(=O)NC1CCCCC1C (stereo not drawn)	-3.2
CC1(C)CC(NC(=O)c2cccc(S(=O)(=O)N(Cc3ccccc3)c3ccccc3)c2)CC(C)(C)N1	-45.3
O=C1N(Cc2ccccc2F)c2ccccc2C12OCCCO2	10.9
Cc1ccc2nc3nc(NCC4CCCO4)c(C(=O)NC4CCCCC4)cc3c(=O)n2c1 (stereo not drawn)	-78.1
CN(C)S(=O)(=O)c1ccc(C(=O)Nc2cc(S(=O)(=O)Nc3ccccc3Cl)ccc2N2CCCCC2)cc1	25.5
CCC(C)(C)c1ccc(O)cc1	6.62
COc1ccc(/C=C/C(=O)Oc2cccc(/C=N/NC(=O)COc3c(C)cccc3C)c2)cc1	11.8
C=CCSC(CC)(CC)C(N)=O	3.1
Cc1cccc(N2CCN(Cc3ccc4c(c3)OCO4)CC2)c1C	3.83
O=P(c1ccccc1)(c1ccccc1)c1nc(-c2ccccc2)oc1N1CCOCC1	-20.5
COc1cccc(C(=O)N(C)CC2CCN(CCc3cccc(C(F)(F)F)c3)CC2)c1	-70.8
O=P(CCCCCCCCCP(=O)(c1ccccc1)c1ccccc1)(c1ccccc1)c1ccccc1	-56.1
COc1ccc(OC)c(S(=O)(=O)Oc2ccc(N)c3ccccc23)c1	7.83
Cc1ccc(C)c(CN2CCC(CNC(=O)CCc3nnc4ccc(N5CCCCC5)nn34)CC2)c1	-30.3
COc1ccc2c(=O)c3c(=O)n(Cc4ccco4)c(-c4cc(OC)c(OC)c(OC)c4)nc3oc2c1	-16
O=C(CN1CCOc2ccccc21)NCc1ccco1	2.93
COC(=O)C1=C(C)N(Cc2ccccc2)C(=NCCCCO)N[C@H]1CCc1ccccc1	-43.3
COc1ccc(C(C)=O)c2c1OCCO2	-3.35
Cc1c(NC(=O)Cc2ccccc2)cccc1C(=O)NN1C(=O)c2ccccc2C1=O	-10.2
COc1ccc(N(CC(=O)NCc2ccc3c(c2)OCO3)S(C)(=O)=O)cc1OC	1.12
O=C(NCCC1CCCCN1S(=O)(=O)c1cccs1)C(=O)Nc1cccc(F)c1 (stereo not drawn)	-50.1
CC1CCN(CCc2nc3cc(NC(=O)C(C)C)ccc3n2C)CC1	-0.549
N#Cc1nc(-c2ccccc2F)oc1N1CCN(C(=O)c2ccco2)CC1	-18.2

Compound	hERG current change (%, negative = inhibition) at 10uM [%]
CCOC(=O)c1c(-c2ccc(C)o2)csc1NC(=O)CSc1nnnn1-c1ccccc1	-3.66
COc1ccc(-c2cc(C(F)(F)F)n3nc(C(=O)N4CCN5CCCC5C4)cc3n2)cc1OC (stereo not drawn)	-64.4
COc1ccc(C(=O)/C=C/NCc2ccc(C)cc2)cc1	-17.2
O=C(/C=C/c1ccc([N+](=O)[O-])s1)N1CCN(c2ccccc2)CC1	-37
O=C1C=C(/C=C/c2ccccc2)C[C@@H](c2ccc(F)cc2)C1	-59.7
Cc1ccc(C2=NN3C(C(=O)c4ccccc4)Oc4ccccc4C3C2)cc1 (stereo not drawn)	0.487
CCn1cc(/C=C/c2cc[n+](C)cc2)c2ccccc21.[I-]	-56.1
O=C1[C@H]2[C@H](C=CC[C@H]2C(=O)N2CCOCC2)CCN1Cc1ccc(Cl)c(Cl)c1	-3.89
CN(C)c1ccc(C(CNC(=O)Cc2cccc3ccccc23)N(C)C)cc1 (stereo not drawn)	-32.8
CC(=O)c1ccc(S(=O)(=O)N2CCCC(N(C)CCc3ccccn3)C2)cc1 (stereo not drawn)	-65.3
O=C(NCc1nc2ccccc2[nH]1)C1=C[C@H](c2ccccc2)C[C@H](OCCCCO)O1	-36.3
CCCCn1c(N)c(N(CCOC)C(=O)c2nn(CC)c(=O)c3ccccc23)c(=O)[nH]c1=O	6.82
CCCc1nnc(SCC(=O)N(CC)CC)n1CC1CCCO1 (stereo not drawn)	21.9
C[C@]12CCC(OC(=O)CCC(=O)O)CC1=CCC1C2CC[C@]2(C)C(=O)CCC12 (stereo partly drawn)	11.5
Cc1ccc(C(=O)Nc2cccc(C(F)(F)F)c2)cc1NC(=O)c1nccnc1N	8.61
Cc1cc(C(=O)Nc2ccc(C(=O)O)cc2)c(C)o1	23.9
O=c1cc(CSc2nnc(-c3cccs3)n2Cc2ccccc2)nc2sc3ccccc3n12	-53.5
O=C(NCC1CCCO1)c1ccc([N+](=O)[O-])s1 (stereo not drawn)	25.4
Cc1ccc(NC2CCCN(C(=O)CCc3ccncc3)C2)cc1C (stereo not drawn)	-24.5
Cc1c(NS(=O)(=O)c2ccc(Cl)c(C(=O)OCC(=O)NCc3ccco3)c2)c(=O)n(-c2ccccc2)n1C	-51.9
Cc1ccc(NC(=O)COC(=O)C2CCN(c3ccc(C(F)(F)F)cn3)CC2)cc1	-1.26
CCOC(=O)C1CCCN(C(=O)c2ccc(CNc3c(N4CCC(C)CC4)c(=O)c3=O)cc2)C1 (stereo not drawn)	5.83
CCOC(=O)C1(CC2CCCCO2)CCN(Cc2c(C)cc(C)cc2-n2cccn2)CC1 (stereo not drawn)	-77.8
COc1ccc(-c2ccc(C#N)c(SCC(=O)Nc3sc4c(c3C#N)CCC4)n2)cc1OC	10.3
Cc1ccc2nc(N/C(=N/S(=O)(=O)c3cccs3)c3ccccc3Cl)sc2c1	-7.11
CCCCN1C(=O)C(=O)N(CC(=O)N2CCc3ccccc32)C1=O	5.05
CC(=O)Oc1ccc(C(=O)Nc2ccccc2C(=O)Nc2cccc(C(=O)O)c2)cc1	13
